# Compound activity (PubChem BioAssay)
# Compounds with a hit are over-represented: about 2.8% of the library has one in this group of screens.
# GASC-1 inh: human JMJD2C demethylase inhibition | Q9H3R0 | GST-JMJD2C(1-420) H3K9me3 demethylation, DELFIA europium | inhibition, % at 2.35 µM | 330,000 tested, 0.069% active | AID 2099;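 active means more than half of a compound's replicate wells show inhibition beyond 50%, single wells judged on their own value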;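 further: signal counts dimethyl H3K9 product captured on neutravidin plate; 0% = median of DMSO wells and 100% = 0.3 times that DMSO median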
# PP5 primary: inhibitors of human protein phosphatase 5 (PP5); AID 1987; purified PP5c, OMFP substrate fluorescence; inhibition, % at 6.7 µM; 320,000 tested, 0.18% active; P53041;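 active means inhibition above the campaign's mean inhibition across all tested compounds plus 3 SD, cut at about 9.5% in these data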;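 further: 0% = DMSO only and 100% = 100 µM cantharidin control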
# PG9 binder: PG9 antibody binding by small molecule; 360,000 tested, 0.43% active; TR-FRET gp120-PG9 antibody binding; inhibition, % at 6.7 µM; AID 624416; in the data active means inhibition above about 8.5%
# NR1D1 modulator: Rev-erb alpha (human) modulation; P20393; Rev-erbα–FITC-DNA binding, fluorescence polarization, 90 min; activity, % at 10 µM; 370,000 tested, 0.79% active;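 active means activity above about 14%, limit read from the data; passing the limit was not always enough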;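 further: 0% = DMSO wells with 35 nM protein and 100% = DMSO wells with 750 nM protein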
# KLK7 zymogen act: proKLK7 (human) activation, primary screen | P49862 | purified proKLK7, EDANS-DABCYL substrate fluorescence; 100% is mature enzyme control, 0% vehicle | activation, % at 7 µM | 370,000 tested, 0.9% active | AID 652039;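 active means activation above the mean of all tested compounds plus 3 SD, computed per campaign excluding outliers beyond control limits, cut at about 13% in these data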
# Target sequence (P49862 whole entry, looked up): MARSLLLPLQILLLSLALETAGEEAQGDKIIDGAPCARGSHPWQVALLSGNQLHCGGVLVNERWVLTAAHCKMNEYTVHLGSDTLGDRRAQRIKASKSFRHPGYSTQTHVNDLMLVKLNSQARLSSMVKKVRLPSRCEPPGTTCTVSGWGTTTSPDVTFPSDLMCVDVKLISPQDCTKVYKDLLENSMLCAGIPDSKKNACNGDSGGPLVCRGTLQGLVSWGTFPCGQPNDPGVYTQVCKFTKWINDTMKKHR
# PP1 inh: counter-screen for PP5 inhibitors: inhibitors of human PP1-alpha | purified PP1alpha, OMFP fluorescence | AID 2235 | 320,000 tested, 0.9% active | P62136 | inhibition, % at 6.7 µM;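 active means inhibition above the mean inhibition of all tested compounds plus 3 SD, computed separately for each screening campaign, cut at about 15% in these data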
# Target sequence (P62136 whole entry, looked up): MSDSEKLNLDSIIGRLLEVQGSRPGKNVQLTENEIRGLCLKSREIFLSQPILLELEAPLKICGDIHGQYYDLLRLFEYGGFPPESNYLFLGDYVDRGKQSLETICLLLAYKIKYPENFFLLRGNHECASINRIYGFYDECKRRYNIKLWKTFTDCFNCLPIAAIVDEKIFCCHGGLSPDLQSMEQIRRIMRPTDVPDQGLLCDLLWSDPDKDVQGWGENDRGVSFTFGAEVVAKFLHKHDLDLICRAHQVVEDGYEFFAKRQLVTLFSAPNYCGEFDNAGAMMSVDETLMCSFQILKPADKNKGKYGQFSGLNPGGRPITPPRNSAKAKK
# PG9 bind confirm: PG9 antibody binding, confirmed | inhibition, % at 6.7 µM | AID 651571 | shares compounds with PG9 binder | 1,500 tested, 90% active | TR-FRET PG9 antibody binding, biochemical; in the data active means inhibition above about 9%
# PGV04 counter: counter-screen for PG9 binders: binding control antibody PGV04; shares compounds with PG9 binder; TR-FRET PGV04 antibody-gp120 binding, biochemical; inhibition, % at 6.7 µM; 1,500 tested, 95% active; AID 651604; in the data active means inhibition above about 9.5%
# The depositor's hits bear a star; / = not tested or not shown.
SMILES,GASC-1 inh,PP5 primary,PG9 binder,NR1D1 modulator,KLK7 zymogen act,PP1 inh,PG9 bind confirm,PGV04 counter
CC(=O)Nc1ccc(NC(=O)CCc2nc3sc4c(c3c(=O)[nH]2)CCCC4)cc1,3.7,0.6,-0.5,-2.3,0.3,-4.2,/,/
COc1ccc(C(=O)Nc2ccccc2NC(=O)c2ccc(OC)cc2)cc1,4.6,-1.2,-2.1,-3.0,0.5,-3.9,/,/
COC(=O)c1sc(NC(=S)NNC(=O)c2c(Br)c(C)nn2C)c(C(=O)OC)c1C,3.3,2.5,18.5*,1.6,-0.3,2.2,6.5,10.0*
CCOC(=O)N[C@H](C(=O)N1CCC[C@H]1C(=O)NC1CCCC1)C1CCCCC1,/,/,-0.6,0.9,0.9,/,/,/
C[C@@H]1C=CCCO[C@]12C(=O)N(Cc1ccc(F)cc1)c1ccccc12,/,/,1.7,2.5,0.2,/,/,/
CCCCNc1nc2c(S(=O)(=O)c3ccccc3)nnn2c2ccccc12,/,1.7,29.4*,15.7,-1.6,0.8,58.0*,74.7*
Cc1nc2ccc(NC(=O)c3ccc(F)cc3F)cc2c(=O)[nH]1,/,/,/,-1.5,0.1,/,/,/
CCc1cccc(C)c1NC(=O)c1cc(=O)[nH]c2ccc(S(=O)(=O)N3CCOCC3)cc12,-3.6,-0.6,14.3*,-1.4,-0.1,-1.1,18.1*,27.7*
COC(=O)C1=C(C)N(Cc2cccc(C(F)(F)F)c2)C(=NCC2CC2)NC1c1ccccc1C(F)(F)F (stereo not drawn),/,/,1.9,2.6,0.6,/,/,/
COC(=O)c1nn(-c2ccc(C)cc2)c2nnc(Cc3ccccc3)c(=O)n12,-9.2,1.4,23.1*,-4.3,-0.1,1.8,18.9*,28.0*
COc1ccc(C2NCCc3c2[nH]c2ccccc32)cc1CN1CCc2cc(OC)c(OC)cc2C1C (stereo not drawn),-11.8,/,/,/,/,/,/,/
CCn1c(C(=O)NC2CCC(C)CC2)cc2sccc21 (stereo not drawn),15.6,0.0,11.0*,1.5,0.2,-2.5,4.5,8.3
CCCCOc1ccc(C(=O)NC2CCCCN(C(C)C)C2=O)cc1 (stereo not drawn),/,/,/,3.7,0.5,/,/,/
COc1ccc(OC)c(NC(=S)NCc2ccc(S(N)(=O)=O)cc2)c1,-18.0,0.6,-2.1,1.2,0.1,-3.0,/,/
CCOc1ccc(Nc2cc(C)nc(-n3nc(C)cc3C)n2)cc1,-7.6,1.2,-1.1,3.2,0.3,7.3,/,/
O=c1[nH]c2ccccc2cc1CN(c1ccccc1)S(=O)(=O)c1ccccc1,-49.4,1.0,18.2*,17.8,-0.2,4.5,25.0*,26.7*
COc1ccc(C(=O)Nc2nc3ccc(OC)cc3s2)cc1,8.7,/,-0.4,10.8,-56.2,/,/,/
CCc1cc2ccccc2nc1SCC(=O)Nc1cc(C)on1,-4.4,0.7,21.9*,16.0,-0.5,-0.8,22.1*,30.4*
COc1ccc(Nc2nc3cc(C)ccc3cc2C#N)cc1,1.1,1.6,10.6*,11.9,0.3,0.9,10.4*,15.0*
O=C(Nc1ccc(F)cc1)OCc1cn(Cc2ccccc2)nn1,/,/,/,-0.4,-0.3,/,/,/
COC(=O)c1cc(Br)c(=O)n(-c2ccc(OC)cc2)c1,4.7,-2.9,9.9*,1.4,0.6,-0.5,16.8*,21.9*
CC(C(=O)NCc1ccco1)n1nc(-c2ccccc2)c2cc(Cl)ccc21 (stereo not drawn),1.5,1.4,9.9*,11.8,0.4,2.2,14.2*,21.7*
COc1cccc(C2C(C(=O)c3ccc(C)o3)=C(O)C(=O)N2c2cc(C)on2)c1 (stereo not drawn),-5.3,-0.2,8.7*,-5.3,0.4,3.2,16.8*,22.3*
CCOC(=O)c1cc2sc(C)cc2n1CC(=O)Nc1cccc(C)c1C,3.9,2.8,11.2*,4.6,0.8,-0.3,11.0*,17.1*
COC(=O)c1ccc2nc(-c3ccc(C)cc3)c(Cc3ccccc3)n2c1,/,/,-0.1,3.5,-3.1,/,/,/
SMILES,GASC-1 inh,PP5 primary,PG9 binder,NR1D1 modulator,KLK7 zymogen act,PP1 inh,PG9 bind confirm,PGV04 counter
COc1ccc(CNC(=O)c2c(C)cc(=O)oc2C)cc1,-13.7,-1.1,0.2,10.4,0.2,-4.4,/,/
COc1ccc2nc(-c3ccccc3)[nH]c(=O)c2c1,/,/,53.6*,12.9,0.7,/,67.9*,76.5*
CC[C@H]1CN2CCc3cc(OC)c(OC)cc3C2C[C@@H]1CC1NCCc2cc(OC)c(OC)cc21 (stereo partly drawn),/,/,/,3.1,/,/,/,/
Cc1cc(N2C(=O)C(O)=C(C(=O)c3cc4ccccc4o3)C2c2cccc(Br)c2)no1 (stereo not drawn),3.2,3.6,38.2*,4.0,1.8,37.2*,43.4*,56.2*
CCc1c(C(=O)O)[nH]c2ccc(Br)cc12,-9.4,0.6,13.5*,-1.8,1.3,-1.9,26.0*,27.1*
CCn1c2c(c3cc(Br)ccc31)CCC/C2=N\O,5.7,3.7,16.2*,13.9,-0.6,7.4,19.8*,31.5*
O=S(=O)(O)c1cc(O)c2c(O)c(N=Nc3cc(Cl)ccc3O)c(S(=O)(=O)O)cc2c1,-3.7,7.6,/,/,/,11.4,/,/
Cc1nc(SCC(=O)NC(C)c2ccccc2)c2oc3ccccc3c2n1 (stereo not drawn),-3.9,0.5,14.7*,14.3,0.5,-6.2,4.6,9.6*
Fc1cccc(-c2n[nH]c(=S)n2-c2ccccc2)c1,1.0,1.2,15.1*,8.1,-0.6,-2.2,4.0,9.5*
Cc1cc(C)nc(NS(=O)(=O)c2ccc(NC(=O)CSc3nc(-c4ccccc4)c(C#N)c(=O)[nH]3)cc2)n1,1.7,0.9,35.6*,3.9,-0.2,9.8,44.0*,57.9*
CCN(CC)C(=O)Cn1c2ccccc2c2nc3n(c(=O)c21)CCS3,/,/,/,-3.7,/,/,/,/
COc1cc([C@@H]2c3cc4c(cc3C(O[C@@H]3O[C@@H]5CO[C@@H](c6cccs6)OC5[C@H](O)[C@H]3O)C3COC(=O)[C@@H]32)OCO4)cc(OC)c1O (stereo partly drawn),/,/,/,1.8,/,/,/,/
Cc1ccc(NC(=O)OC2CC3CC2[C@H]2CCCCN2[C@H]3C)cc1 (stereo partly drawn),/,/,/,5.7,0.2,/,/,/
COc1ccc(C2C(C(=O)c3ccc(C)o3)=C(O)C(=O)N2Cc2cccnc2)cc1 (stereo not drawn),-22.1,1.3,13.2*,1.8,0.7,-0.8,22.5*,28.8*
N#Cc1ccc(NC(=O)OC2CCC23CCC(c2ccccc2)CC3)cc1 (stereo not drawn),/,/,/,8.3,-0.9,/,/,/
